This is part of a sample that, as a whole, favours compounds with a hit. Of some 79,000 tested, about 15% had one in any assay. Activity calls are given as the source filed them. Rule as the data show it: active = growth inhibition above about 70%; inactive = the rest.
Legend:
[1] = NCI Yeast Anticancer Drug Screen. Data for the rad52 strain (AID 147);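 also: 0% = growth of vehicle-treated control cultures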; settings: S. cerevisiae rad52 mutant growth inhibition, hits give high values
How it was run: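 Vehicle-treated cultures served as the reference for growth inhibition of compound-exposed yeast bearing a DNA repair mutation.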

[2] = NCI Yeast Anticancer Drug Screen. Data for the wt1 strain (AID 149);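 also: 0% = growth of vehicle-treated wt1 cultures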; settings: S. cerevisiae wt1 strain (SPY 50644) growth inhibition, hits give high values
How it was run: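 Yeast wt1 strain exposed to compounds; growth inhibition measured relative to vehicle-treated controls.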

[3] = NCI Yeast Anticancer Drug Screen. Data for the rad50EPP+ strain (AID 151);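 also: 0% = growth of vehicle-treated control cultures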; settings: S. cerevisiae rad50 mutant strain, hits give high values
How it was run: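 In this screen, rad50EPP+ yeast were exposed to compounds. Growth inhibition was scored against vehicle-treated controls.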

[4] = NCI Yeast Anticancer Drug Screen. Data for the mgt1 strain (AID 153); settings: S. cerevisiae mgt1 mutant growth inhibition, hits give high values
How it was run: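 mgt1 strain exposed; growth vs vehicle control recorded as inhibition.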

[5] = NCI Yeast Anticancer Drug Screen. Data for the rad50 strain (AID 155);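 also: 0% = growth of vehicle-only cultures of the same strain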; settings: S. cerevisiae rad50 strain growth inhibition, hits give high values
How it was run: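 Yeast carrying a defined DNA repair defect were exposed to test compounds, and growth was compared with vehicle-treated controls to give percent inhibition.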

[6] = NCI Yeast Anticancer Drug Screen. Data for the mec2-1 strain (AID 157); settings: S. cerevisiae mec2-1 strain, hits give high values
How it was run: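 Vehicle-treated cultures served as reference for growth inhibition of compound-exposed mec2-1 yeast.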

[7] = NCI Yeast Anticancer Drug Screen. Data for the rad14 strain (AID 159);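 also: 0% = growth of vehicle-treated control cultures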; settings: S. cerevisiae rad14 strain growth inhibition, hits give high values
How it was run: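 Yeast cells carrying a defined DNA-repair defect were exposed to compounds, and growth inhibition was calculated relative to vehicle-treated control cultures.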

[8] = NCI Yeast Anticancer Drug Screen. Data for the sgs1 mgt1 strain (AID 161);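 also: 0% = growth of cultures given vehicle only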; settings: S. cerevisiae sgs1 mgt1 strain, hits give high values
How it was run: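 Read-out: growth inhibition vs vehicle controls. Cells: mutant yeast strain deficient in DNA damage repair.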

[9] = NCI Yeast Anticancer Drug Screen. Data for the CLN2oe strain (AID 163);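 also: 0% = growth of vehicle-only control cultures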; settings: S. cerevisiae CLN2oe strain, hits give high values
How it was run: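 Inhibition relative to vehicle-treated yeast is reported. Cells: strain with genetic alteration in cell-cycle control, grown with compound.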

[10] = NCI Yeast Anticancer Drug Screen. Data for the cln2 rad14 strain (AID 165);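 also: 0% = growth equal to vehicle treated cultures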; settings: S. cerevisiae cln2 rad14 strain, hits give high values
How it was run: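 Each compound was tested on cln2 rad14 yeast. Inhibition of growth was calculated against vehicle-exposed controls.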

[11] = NCI Yeast Anticancer Drug Screen. Data for the bub3 strain (AID 167); settings: S. cerevisiae bub3 mutant strain, hits give high values
How it was run: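 Compounds were applied to a genetically altered yeast strain carrying a cell-cycle control defect. Growth inhibition was scored against vehicle-treated controls.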

[12] = NCI Yeast Anticancer Drug Screen. Data for the wt2 strain (AID 169);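 also: 0% = growth of vehicle-treated yeast cultures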; settings: S. cerevisiae wt2 strain growth inhibition, hits give high values
How it was run: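 Inhibition of yeast growth was determined after compound treatment, normalised to controls receiving only vehicle.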

[13] = NCI Yeast Anticancer Drug Screen. Data for the mlh1 strain (AID 171);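 also: 0% = growth of vehicle-treated control cultures of the same strain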; settings: S. cerevisiae mlh1 strain growth inhibition, hits give high values
How it was run: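 Vehicle-normalised growth inhibition of a repair- or checkpoint-altered yeast strain following compound treatment.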

[14] = NCI Yeast Anticancer Drug Screen. Data for the sgs1 strain (AID 173);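 also: 0% = growth of vehicle-only control cultures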; settings: S. cerevisiae sgs1 mutant, hits give high values
How it was run: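 Screen format: yeast with repair or checkpoint alterations, compound exposure, growth read relative to vehicle.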

[15] = NCI Yeast Anticancer Drug Screen. Data for the mlh1 rad18 strain (AID 175); settings: S. cerevisiae mlh1 rad18 strain growth inhibition, hits give high values
How it was run: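 Vehicle-treated cultures served as the reference for growth inhibition in a yeast strain carrying DNA damage repair alterations exposed to each compound.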

[16] = NCI Yeast Anticancer Drug Screen. Data for the rad18 strain (AID 177); settings: S. cerevisiae rad18 mutant growth inhibition, hits give high values
How it was run: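 Test articles were incubated with altered yeast defective in DNA damage repair. Results are given as inhibition of growth versus vehicle.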

[17] = at 5.0 µM (retest, dose inferred, filed as 0.5)
[18] = at 50.0 µM (retest, dose inferred, filed as 5.0)

Measured: growth inhibition

O=[N+]([O-])c1ccc([N+]2=NC(c3ccccc3)=NN(c3ccccc3)C2)cc1
inactive: [1]; at 1.2 µM 8% | [1]; at 3.7 µM 11% | [1]; at 11.0 µM 10% | [1]; at 33.0 µM 14% | [1]; at 100.0 µM 56% | [2]; at 1.2 µM 3% | [2]; at 3.7 µM 5% | [2]; at 11.0 µM 4% | [2]; at 33.0 µM 3% | [2]; at 100.0 µM 51% | [3]; at 1.2 µM 6% | [3]; at 3.7 µM 12% | [3]; at 11.0 µM 21% | [3]; at 33.0 µM 22% | [3]; at 100.0 µM 20% | [4]; at 1.2 µM 6% | [4]; at 3.7 µM 5% | [4]; at 11.0 µM 7% | [4]; at 33.0 µM 21% | [5]; at 1.2 µM 5% | [5]; at 3.7 µM -6% | [5]; [17] 1% | [5]; at 11.0 µM -9% | [5]; at 33.0 µM 15% | [5]; [18] 30% | [5]; at 50.0 µM 67.3% | [5]; at 100.0 µM 63% | [6]; at 1.2 µM -2% | [6]; at 3.7 µM -2% | [6]; [17] -9% | [6]; at 11.0 µM 0% | [6]; at 33.0 µM 9% | [6]; [18] 6% | [6]; at 50.0 µM 18.4% | [6]; at 100.0 µM 42% | [7]; at 1.2 µM 4% | [7]; at 3.7 µM 8% | [7]; at 11.0 µM 20% | [7]; at 33.0 µM 44% | [8]; [17] -1% | [8]; [18] 17% | [9]; at 1.2 µM -5% | [9]; at 3.7 µM -3% | [9]; at 11.0 µM -2% | [9]; at 33.0 µM 2% | [9]; at 100.0 µM 40% | [10]; [17] 9% | [10]; [18] 20% | [10]; at 50.0 µM 21.4% | [11]; at 1.2 µM -2% | [11]; at 3.7 µM 0% | [11]; [17] 10% | [11]; at 11.0 µM 12% | [11]; at 33.0 µM 30% | [12]; at 1.2 µM 0% | [12]; at 3.7 µM 2% | [12]; at 11.0 µM 1% | [12]; at 33.0 µM 11% | [13]; at 1.2 µM 1% | [13]; at 3.7 µM 4% | [13]; at 11.0 µM 6% | [13]; at 33.0 µM 19% | [14]; at 1.2 µM 0% | [14]; at 3.7 µM 1% | [14]; at 11.0 µM 2% | [14]; at 33.0 µM 28% | [15]; [17] -2% | [15]; [18] 48% | [16]; at 1.2 µM 3% | [16]; at 3.7 µM 4% | [16]; at 11.0 µM 2% | [16]; at 33.0 µM 11%
active: [4]; at 100.0 µM 95% | [7]; at 100.0 µM 93% | [8]; at 50.0 µM 74.5% | [11]; [18] 91% | [11]; at 50.0 µM 78% | [11]; at 100.0 µM 87% | [12]; at 100.0 µM 95% | [13]; at 100.0 µM 93% | [14]; at 100.0 µM 91% | [15]; at 50.0 µM 80.5% | [16]; at 100.0 µM 70%

CC(=O)Nc1ccc(SC(C)=O)cc1
active: [1]; at 100.0 µM 86% | [2]; at 100.0 µM 85% | [4]; at 100.0 µM 86% | [5]; [17] 80% | [5]; [18] 100% | [5]; at 50.0 µM 70.7% | [5]; at 100.0 µM 86% | [6]; [17] 72% | [6]; [18] 100% | [6]; at 100.0 µM 86% | [7]; at 100.0 µM 88% | [8]; [18] 78% | [9]; at 100.0 µM 85% | [10]; [18] 85% | [11]; [18] 77% | [11]; at 100.0 µM 87% | [12]; at 100.0 µM 88% | [13]; at 100.0 µM 86% | [14]; at 100.0 µM 88% | [15]; [18] 100% | [15]; at 50.0 µM 72.3% | [16]; at 100.0 µM 84%
inactive: [1]; at 1.2 µM 0% | [1]; at 3.7 µM -21% | [1]; at 11.0 µM -2% | [1]; at 33.0 µM 58% | [2]; at 1.2 µM -36% | [2]; at 3.7 µM -30% | [2]; at 11.0 µM -18% | [2]; at 33.0 µM 43% | [3]; at 1.2 µM -29% | [3]; at 3.7 µM -22% | [3]; at 11.0 µM -6% | [3]; at 33.0 µM -1% | [3]; at 100.0 µM 29% | [4]; at 1.2 µM -55% | [4]; at 3.7 µM -45% | [4]; at 11.0 µM -32% | [4]; at 33.0 µM 44% | [5]; at 1.2 µM -29% | [5]; at 3.7 µM -4% | [5]; at 11.0 µM 7% | [5]; at 33.0 µM 59% | [6]; at 1.2 µM -41% | [6]; at 3.7 µM -45% | [6]; at 11.0 µM -9% | [6]; at 33.0 µM 62% | [6]; at 50.0 µM 56.8% | [7]; at 1.2 µM -27% | [7]; at 3.7 µM -38% | [7]; at 11.0 µM -5% | [7]; at 33.0 µM 56% | [8]; [17] -6% | [8]; at 50.0 µM 60.6% | [9]; at 1.2 µM -5% | [9]; at 3.7 µM -17% | [9]; at 11.0 µM 12% | [9]; at 33.0 µM 47% | [10]; [17] 44% | [10]; at 50.0 µM 66.7% | [11]; at 1.2 µM -25% | [11]; at 3.7 µM -6% | [11]; [17] 18% | [11]; at 11.0 µM 0% | [11]; at 33.0 µM 63% | [11]; at 50.0 µM 55.6% | [12]; at 1.2 µM -22% | [12]; at 3.7 µM -23% | [12]; at 11.0 µM -10% | [12]; at 33.0 µM 54% | [13]; at 1.2 µM -25% | [13]; at 3.7 µM -26% | [13]; at 11.0 µM 6% | [13]; at 33.0 µM 54% | [14]; at 1.2 µM -30% | [14]; at 3.7 µM -9% | [14]; at 11.0 µM 10% | [14]; at 33.0 µM 65% | [15]; [17] 60% | [16]; at 1.2 µM -28% | [16]; at 3.7 µM -10% | [16]; at 11.0 µM -4% | [16]; at 33.0 µM 52%

O=C1c2cc([N+](=O)[O-])ccc2-c2cccc(F)c21
inactive: [1]; at 1.2 µM 14% | [1]; at 3.7 µM 31% | [1]; at 11.0 µM 57% | [2]; at 1.2 µM -1% | [2]; at 3.7 µM -2% | [2]; at 11.0 µM 8% | [2]; at 33.0 µM 10% | [2]; at 100.0 µM 20% | [3]; at 1.2 µM 9% | [3]; at 3.7 µM 27% | [3]; at 11.0 µM 49% | [3]; at 33.0 µM 69% | [4]; at 1.2 µM 1% | [4]; at 3.7 µM -5% | [4]; at 11.0 µM 12% | [4]; at 33.0 µM 20% | [4]; at 100.0 µM 28% | [5]; at 1.2 µM 12% | [5]; at 3.7 µM 32% | [5]; [17] 7% | [5]; at 11.0 µM 61% | [5]; [18] 60% | [6]; at 1.2 µM 0% | [6]; at 3.7 µM 3%
active: [1]; at 33.0 µM 82% | [1]; at 100.0 µM 87% | [3]; at 100.0 µM 75% | [5]; at 33.0 µM 84% | [5]; at 50.0 µM 91.9% | [5]; at 100.0 µM 83%

Source: PubChem BioAssay (NCI)
